Reference: ChEMBL document CHEMBL3988442, “University of Dundee, Small-Polar-MMV Screening Library” (2021)
Out of some 48,000 compounds screened, about 13,000 (27%) showed an effect of 50% or more. The list shows a part of the results.

Tested on: Wolbachia pipientis
Experiment: Anti-Wolbachia Cell-Based Screen
Type: functional
Parameters: scale not given: in the data most compounds retested in dose-response had high values
Details: 5 µM

Structure (SMILES)	Percent Effect [%]
CC(=O)N1CCC(C(=O)NC2CC(C)(C)Oc3cc(C)ccc32)CC1 (stereo not drawn)	-7.853
Cc1nc(NCc2cccc(F)c2)cc(C2CCNCC2)n1.Cl	92.9
FC(F)(F)c1ccnc(N2CCCN(Cc3ccccn3)CC2)n1	100.8
COc1cc(C)sc1C(=O)N1CCC(Nc2cccnc2)CC1	-10.68
COc1cc(NC(=O)NCc2cc(C)oc2C)cc(OC)c1	-2.456
Cc1nn(C)c(Cl)c1C1CCCN1C(=O)c1ccnc(N(C)C)c1 (stereo not drawn)	115.9
Cc1cc(S(=O)(=O)NCC(C)(C)N)c(F)cc1F.Cl	106.9
Cc1ncc(CNC(CCO)C2CCCCC2)s1 (stereo not drawn)	-8.339
CNC(=O)c1cccc(CCNC(=O)N2CCc3ccccc3C2)c1	1.406
Cc1ccnc(OC[C@]23COC[C@H]2CN(C(=O)c2cnccn2)C3)n1	95.8
COCc1nc2cc(NCc3csc(C)n3)ccc2o1	-10.85
Cc1noc(C)c1C(=O)N1CCCC(c2nccn2Cc2cscn2)C1 (stereo not drawn)	-18.15
O=C(CN1CCCC1=O)NCc1cccnc1Oc1ccc(F)c(F)c1	-46.82
COc1cc(OC)cc(C(=O)N(C)Cc2nnc3ccccn23)c1	132.8
Cc1cc(N2CCCCCC2)n2nc(C)c(C)c2n1	-8.895
CC1N(C)C(=O)COC12CCN(C(=O)CCc1ccccc1)CC2 (stereo not drawn)	0.4061
Cc1ccc2c(c1)SCC(=O)N2Cc1noc(C2CCCO2)n1 (stereo not drawn)	109.6
Cc1cc(F)c(C(C(=O)O)N2CCN(Cc3ccccn3)CC2)cc1Cl (stereo not drawn)	7.172
CCc1ncc(C(=O)N(CC)CCOC)cn1	-25.3
Cc1cc(NCc2cccnc2)n2nc(C)cc2n1	12.04
CN(C)Cc1ccc(C(N)=O)cc1NC(=O)c1cccc(C#N)c1	-8.387
COc1ccccc1S(=O)(=O)N1CCC2(CC1)[C@H](O)C[C@@H]2O	-0.7897

Structure (SMILES)	Percent Effect [%]
O=C(c1ccoc1)N1CCc2c(COCc3ccncc3)cncc2C1	-1.129
O=C(NCc1ccccc1)N1CCC(Oc2ncccc2Cl)CC1	6.296
COc1cccc(-c2n[nH]cc2CNCC2CCS(=O)(=O)C2)c1 (stereo not drawn)	9.215
CCc1ccccc1NC(=O)NCc1nnc(SC)n1C	130.1
Cc1cnn(CC2CCCCN2C(=O)c2ccc3nnc(C)n3c2)c1 (stereo not drawn)	-9.496
Cn1ncc2c(=O)[nH]c(CN3CCCC3CC(C)(C)C)nc21 (stereo not drawn)	114.1
NC1C=C(C(F)(F)F)NC=C1c1ccc(Cl)cc1 (stereo not drawn)	102.6
Cc1n[nH]c(C)c1S(=O)(=O)N1CCC(Oc2ccccc2F)CC1	121.8
O=C(O)c1nnn(Cc2ccc(F)cc2)c1-c1cccnc1	3.102
OCC(O)CSCc1cn(-c2ccc(F)c(Cl)c2)nn1 (stereo not drawn)	1.714
CC(=O)N1CCN(Cc2ccc(OCc3nccn3C)cc2)CC1	94.07
CC(C)c1n[nH]c(C(=O)Nc2ccncc2)c1Br	-16.38
COCc1nnc(C(=O)N2CCC(N3CCCCC3)CC2)o1	90.19
Cn1ccnc1CN1CCN(CC(O)c2cccc(F)c2)CC1 (stereo not drawn)	1.006
Cc1nc(C)n(CC2CCCCN2Cc2cnc(C)s2)n1 (stereo not drawn)	97.07
O=C(NCC1CCCO1)c1cc(COc2ccccc2F)[nH]n1 (stereo not drawn)	-5.725
COc1ccc(-c2cccc(CC3(C(=O)O)CCOCC3)c2)cc1	106.8
O=C1CN(C(=O)CC2C(=O)NCCN2CC2CCCCC2)CCN1 (stereo not drawn)	-19.63
C=C(C)COc1cccc(C(=O)N(C)C(C)c2ccncn2)c1 (stereo not drawn)	-7.553
COc1ccc(CN2C[C@@H]3COC[C@H](N4CCN(C)CC4)[C@@H]3C2)cc1.O=C(O)C(F)(F)F.O=C(O)C(F)(F)F.O=C(O)C(F)(F)F	-28.1
CCN(CC)CCSc1ncnc2[nH]ncc12	-13.76
CC(NC(=O)CCCC(=O)c1cccs1)c1nnc2n1CCC2 (stereo not drawn)	92.19

Structure (SMILES)	Percent Effect [%]
Cc1nc(NC(=O)N2CCCC(C(F)(F)F)C2)nn1C (stereo not drawn)	-33.51
CN1CCCN(C(=O)NCCOc2ccc3c(c2)OCO3)CC1	115.1
Cn1cc(CCNCC2CNc3ccnn3C2)cn1 (stereo not drawn)	-8.259
O=C(CC1CC1)N[C@@H]1CN(c2ncccn2)C[C@@H]2CCCO[C@@H]21.O=C(O)C(F)(F)F	-2.682
COc1ccc(/C=C/CN2CCC3(C2)CN(C)C(=O)O3)cc1 (stereo not drawn)	-32.82
CC(C)N1CCC(C(=O)NC[C@H]2CCc3ccccc3O2)CC1	-3.949
CCOCCN(CCOCC)c1nc(C)nc2sccc12	-8.835
O=C(NC1CC(=O)N(C2CC2)C1)c1ccc(Cl)s1 (stereo not drawn)	-7.498
c1cc(-c2noc(CN3CCc4c(ncn4C4CC4)C3)n2)cs1	0.1339
Cc1nc2c(c(NCc3ccc(-c4ccccn4)s3)n1)CCNCC2	3.518
CC1CCCN(Cc2c(C3CCOCC3)[nH]c3ncccc23)C1 (stereo not drawn)	-13.09
c1cnc2[nH]c(C3CCCC3)c(CN3CCOCC3)c2c1	96.59
COCCNC(=O)CN1CCN(c2nc(C)cs2)C(C)C1 (stereo not drawn)	5.094
CCOC(C)c1nc(CN2CCN(Cc3cccnc3)CC2)cs1 (stereo not drawn)	-1.889
Nc1nc2c(c(N3CCSCC3)n1)CCN(Cc1ccccn1)CC2	1.858
Cc1cnn(CC2CCCN2CC(=O)N(C)CCC#N)c1 (stereo not drawn)	-15.64
CCc1nc(C2CCCN2CC(=O)Nc2sc(C)c(C)c2C)no1 (stereo not drawn)	-4.711
CCOCCN1CCCC(c2cc(C(N)=O)[nH]n2)C1 (stereo not drawn)	-3.243
Cc1[nH]c2ccccc2c1-c1ccnc(NCCN2CCOCC2)n1	0.04004
CC(C)c1noc(C(C)N2CCN(Cc3cccc(C#N)c3)CC2)n1 (stereo not drawn)	10.45
Cc1ccccc1C(=O)N1CCO[C@H]2[C@H](OCCN(C)C)CC[C@@H]21.O=C(O)C(F)(F)F	99.34
O=C(NC1CC1)N1CCc2ccc(=O)n(CC3CC3)c2CC1	7.486

Structure (SMILES)	Percent Effect [%]
COC[C@@H]1CC[C@H]2[C@H](CCN2S(=O)(=O)c2cccc(C)c2)O1	4.659
COCC(=O)N1CCC2(CC1)CN(c1ncccn1)CCO2	-1.945
O=C(NCCNS(=O)(=O)c1ccc(C(F)(F)F)cc1)c1ccoc1	7.368
O=C(c1ccc2nccn2c1)N1CCCC1c1noc(C2CC2)n1 (stereo not drawn)	1.976
Cc1oc(-c2ccsc2)nc1CNCCn1cccn1	-19.09
N#Cc1cnn(C(=O)CCCOc2ccccc2Cl)c1N	5.085
O=C(O)C(F)(F)F.O=C(O)C(F)(F)F.O=C1[C@@H]2CCN(Cc3ccccn3)C[C@@H]2OCCN1c1ccccc1	5.214
O=C(Cc1ccc(F)cc1)NCCNS(=O)(=O)C1CCCC1	108.3
O=C(C1CCC1)N1CCOc2cccc(F)c21	-0.5451
CC1CCN(CC(O)CN2CCn3c(nnc3C3CC3)C2)CC1 (stereo not drawn)	-2.379
c1ccc2c(N3CCSCC3)cnnc2c1	-7.227
c1cnc(OCc2nnc3n2CCN(CC2CC2)C3)nc1	-18.49
COc1ncc(C2(O)CCN(Cc3cccc(F)c3F)CC2)c(OC)n1.Cl	130.5
OC1(CNc2ccc(Br)cn2)CCSCC1	5.842
CCC(O)CNC(=O)c1cc(COc2ccc(OC)cc2Cl)[nH]n1 (stereo not drawn)	4.505
O=C(c1cnccn1)N1CCC(Cc2cnc3[nH]ccc3c2)CC1	109.1
CCc1nc(COc2ccc(OCc3cnn(C)c3)cc2)no1	-33.42
COc1ccc(F)c(-c2cc(C(=O)NC3CC3)ccn2)c1	-1.956
c1ccc(C2CN(C3CC3)CC3(CCN(Cc4cscn4)CC3)C2)cc1 (stereo not drawn)	-14.1
O=S(=O)(CCN1CCOC(Cn2cccn2)C1)c1ccccc1 (stereo not drawn)	-8.739
COC1CCN(S(=O)(=O)N2C[C@H](c3ccccc3)[C@@H](N)C2)CC1	-9.837
CCn1nc(CC(C)C)cc1C(=O)NCC(F)(F)F	127.5

Structure (SMILES)	Percent Effect [%]
COC(=O)c1ccc(N2CCN(CCS(C)(=O)=O)C(C)C2)cc1 (stereo not drawn)	130.9
Cc1ccc(S(=O)(=O)NCCNC(=O)c2ccoc2)cc1C	3.538
CC[C@@H](C)[C@@H](N)C(=O)Nc1cccc(-c2cnc(N(C)C)nc2)c1	111.5
CN(CCCNC(=O)N1CCCC1c1ccsc1)c1ccccn1 (stereo not drawn)	7.927
COc1cccc(CNCCc2cccc(C(N)=O)c2)c1	-2.153
CC(=O)Nc1ccc(/C=C/c2ncc(C(=O)O)s2)cc1	35.4
O=C(c1ccc(C2CCCN2)s1)N1CCN(C(=O)N2CCOCC2)CC1 (stereo not drawn)	14.1
COC(=O)C1Cc2nc[nH]c2CN1Cc1ccc(Sc2ncccn2)o1 (stereo not drawn)	2.291
CC(C)n1ccnc1C1CCN(Cc2ccc(Cl)c(F)c2)CC1	-2.763
CC(NC(=O)C1CCN(C(=O)C2CC2)CC1)c1nncn1C(C)C (stereo not drawn)	-33.62
O=C(c1ccc(Oc2cccnc2)cc1)N1CCN(CCO)CC1	6.053
Oc1cc(CCC2CCCCN2)cc(-c2ccncc2)c1 (stereo not drawn)	23.52
Cc1noc(C2CCN(C(C)c3nc(C(C)(C)C)no3)CC2)n1 (stereo not drawn)	4.561
Cc1nc2cc(F)cc(C(=O)N3CCN(CCO)CC3)c2nc1C	-10.5
CC(NC(=O)Cn1ccnc1)c1ccc(OCC2CC2)c(F)c1 (stereo not drawn)	47.59
CCS(=O)(=O)NC[C@]12COC[C@H]1CN(Cc1sccc1C)C2.O=C(O)C(F)(F)F	-13.08
CC(=O)NCCSCCOc1cccc(Br)c1	-2.574
CC(NC(=O)NCCn1ccnc1)c1ccc2c(c1)NC(=O)CO2 (stereo not drawn)	-0.9133
Cc1ccc(CCNc2ncc(C)c(-c3ccnn3C)n2)s1	-9.646
COc1ccc(Br)cc1CCC(=O)N1CCCC1	-8.693
